Records with an inconclusive call do not appear. Where a call stands in place of a potency, no number is given. The source made the active and inactive calls. Calls follow the shape of the dose curve; as a rule, active = well fitted cell-killing curve with a large enough effect in the repeat runs; inconclusive = weak or mixed curves, or effect the other way; inactive = flat fitted curve, though single readings scatter.
Legend:
[1] = cAMP Responsive Elements (CRE) small molecule antagonists, cell-based qHTS assay: qHTS cell viability counter screen (AID 2060913); settings: CRE-bla HEK293T viability, CellTiter-Glo luminescence, 5 h; series mostly up to 92.4 µM; also: nearly all actives have a fitted effect of over 40% in size
Summary of the method: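 Cytotoxicity counter screen multiplexed with the CRE-bla antagonist read: HEK293T cells in DMEM with dialyzed FBS and 25 mM HEPES were treated 3 hrs under 0.25 uM final NKH477, then viability measured by CellTiter-Glo luminescence.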

[2] = cAMP Responsive Elements (CRE) small molecule agonists, cell-based qHTS assay: qHTS cell viability counter screen (AID 2060914); settings: CRE-bla HEK293T viability, CellTiter-Glo luminescence, 5 h; series mostly up to 92.4 µM;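 also: viability read after 3 h of compound exposure; nearly all actives have a fitted effect of over 50% in size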
Summary of the method: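 CRE-bla HEK 293T cells, plated 18 h at 37 °C, were exposed to compounds for 3 h at 37 °C/5% CO2. Viability was then measured in the same wells by CellTiter-Glo luminescence after 30 min at room temperature.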

| Compound | Potency [1] | Potency [2] |
| --- | --- | --- |
| Nc1ccc(S(=O)(=O)Nc2ccccc2)cc1 | inactive | inactive |
| CSc1nnc(C(C)(C)C)c(=O)[nH]1 | inactive | inactive |
| S=c1nccc[nH]1 | inactive | inactive |
| CC[C@]12CCCN3CCc4c(n(c5ccccc45)[C@@](O)(C(=O)OC)C1)[C@@H]32 | inactive | inactive |
| CCCCN(CCCC)CCCOC(=O)c1ccc(N)cc1 | inactive | inactive |
| Clc1nc(Cl)c(Cl)c(Cl)c1Cl | inactive | inactive |
| Cc1ccc(Cl)c(N)c1Cl | inactive | inactive |

From PubChem BioAssay (Tox21)
